{"source": "PubChem BioAssay (NCATS)", "key": {"[1]": {"experiment": "Primary qHTS for inhibitors of nuclear receptor binding SET domain protein 2 (NSD2) in an isogenic RCH-ACV NSD2 p.E1099K mutant (9B) (AID 1645876); note: potency is the fitted concentration of half-maximal effect; nearly all actives have a fitted effect of over 70% in size"}, "[2]": {"experiment": "Primary qHTS for inhibitors of nuclear receptor binding SET domain protein 2 (NSD2) in an RCH-ACV wild type WT cells (2C) (AID 1645877); note: nearly all actives have a fitted effect of over 70% in size; note: potency is the fitted concentration of half-maximal effect"}, "[3]": {"target": "Phospholipid hydroperoxide glutathione peroxidase GPX4 (Homo sapiens) (UniProt P36969)", "sequence (P36969 whole entry, looked up)": "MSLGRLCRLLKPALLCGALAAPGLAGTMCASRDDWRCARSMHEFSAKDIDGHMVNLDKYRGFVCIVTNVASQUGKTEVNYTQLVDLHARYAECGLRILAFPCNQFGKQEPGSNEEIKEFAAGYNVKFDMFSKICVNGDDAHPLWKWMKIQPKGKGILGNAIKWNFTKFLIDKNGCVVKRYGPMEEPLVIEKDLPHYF", "experiment": "Primary qHTS Assay for Inhibitors of Recombinant Selenoprotein Glutathione Peroxidase 4 (GPX4) (AID 1845192); note: nearly all actives have a fitted effect of over 65% in size; note: potency is the fitted concentration of half-maximal effect", "method_in_brief": "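Steps: GPX4 plus compound, 30 min RT; add GR/GSH/NADPH master mix; start with cumene hydroperoxide; read 340/450 nm fluorescence at 0 and 15 min. Finals were 200 nM GPX4, 1 mM GSH, 0.5 mM CHP, 0.5 mM NADPH, 100 nM GR.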"}, "[4]": {"experiment": "qHTS drug screen for cell cycle checkpoint inhibitors in PARPi-resistant BRCA-mutant ovarian cancer cell lines. (AID 1963452; calls by dose curve)", "details": "PEO1/OlaR viability, CellTiter-Glo luminescence, 96 h, stronger effect = lower value", "method_in_brief": "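PEO1, PEO4 and PEO1/OlaR ovarian cancer cells, 600 per well, exposed 96 h at 37C to a dilution series. Viability read by CellTiter-Glo luminescence, normalized to DMSO and empty wells; activity summarized as Z-AUC.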"}, "[5]": {"target": "Glutathione peroxidase 1 (Homo sapiens) (UniProt P07203)", "sequence (P07203 whole entry, looked up)": "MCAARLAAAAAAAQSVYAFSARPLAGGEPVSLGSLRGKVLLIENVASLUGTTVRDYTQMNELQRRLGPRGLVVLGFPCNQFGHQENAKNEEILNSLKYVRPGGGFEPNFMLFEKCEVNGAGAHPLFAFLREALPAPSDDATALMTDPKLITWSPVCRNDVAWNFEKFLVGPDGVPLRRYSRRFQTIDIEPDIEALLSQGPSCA", "experiment": "Primary qHTS Assay for Inhibitors of Recombinant Selenoprotein Glutathione Peroxidase 1 (GPX1) (AID 1845191); note: nearly all actives have a fitted effect of over 65% in size; note: potency is the fitted concentration of half-maximal effect", "method_in_brief": "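GR-coupled readout: NADPH consumption tracked by fluorescence, ex 340/em 450 nm, at t=0 and after 15 min at RT. Final mix 10 nM GPX1, 1 mM GSH, 0.5 mM CHP, 0.5 mM NADPH, 100 nM GR, 0.01% BSA, following 30 min enzyme–compound preincubation.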"}, "[6]": {"target": "Rap guanine nucleotide exchange factor 3 (Homo sapiens) (UniProt O95398)", "sequence (O95398 whole entry, looked up)": "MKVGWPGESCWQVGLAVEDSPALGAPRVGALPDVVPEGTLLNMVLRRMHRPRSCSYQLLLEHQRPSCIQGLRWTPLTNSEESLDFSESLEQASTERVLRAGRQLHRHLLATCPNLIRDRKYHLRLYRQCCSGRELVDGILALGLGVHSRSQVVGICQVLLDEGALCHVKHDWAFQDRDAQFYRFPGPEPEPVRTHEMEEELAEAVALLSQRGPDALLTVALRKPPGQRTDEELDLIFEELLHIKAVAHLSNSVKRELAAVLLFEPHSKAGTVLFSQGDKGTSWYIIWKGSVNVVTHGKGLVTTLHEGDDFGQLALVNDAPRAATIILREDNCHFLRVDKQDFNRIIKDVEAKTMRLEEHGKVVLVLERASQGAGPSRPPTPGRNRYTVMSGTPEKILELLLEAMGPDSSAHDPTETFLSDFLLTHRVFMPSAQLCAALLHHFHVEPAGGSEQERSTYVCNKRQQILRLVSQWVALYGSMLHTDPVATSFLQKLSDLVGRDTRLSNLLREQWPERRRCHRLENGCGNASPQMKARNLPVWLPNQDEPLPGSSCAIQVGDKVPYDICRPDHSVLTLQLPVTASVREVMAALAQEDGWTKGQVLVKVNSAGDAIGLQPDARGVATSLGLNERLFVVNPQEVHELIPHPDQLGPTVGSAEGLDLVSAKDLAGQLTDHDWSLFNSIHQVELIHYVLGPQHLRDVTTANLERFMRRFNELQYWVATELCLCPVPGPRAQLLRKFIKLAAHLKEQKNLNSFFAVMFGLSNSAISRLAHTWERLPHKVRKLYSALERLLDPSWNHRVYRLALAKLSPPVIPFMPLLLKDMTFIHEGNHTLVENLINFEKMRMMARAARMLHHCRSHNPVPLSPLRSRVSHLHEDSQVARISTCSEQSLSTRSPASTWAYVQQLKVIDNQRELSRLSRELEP", "experiment": "Confirmatory qHTS for antagonist of cAMP-regulated guanine nucleotide exchange factor 3 (EPAC1) (AID 1645880);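 note: plate controls were DMSO only for no effect and full effect of the ATA control for full effect; nearly all actives have a fitted effect of over 55% in size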", "method_in_brief": "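Released BODIPY-GDP fluoresces less than Rap1-bound BODIPY-GDP; the signal is followed at 480/540 nm at 5-min intervals over 30 min, after 5 min at room temperature. Reactions contain 100 nM EPAC1, 250 nM RAP1B-BODIPY-GDP and 50 uM GDP; results are normalized to ATA and DMSO.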"}, "[7]": {"target": "Rap guanine nucleotide exchange factor 3 (Homo sapiens) (UniProt O95398)", "experiment": "Confirmatory qHTS for agonist of cAMP-regulated guanine nucleotide exchange factor 3 (EPAC1) (AID 1645881);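 note: EPAC1 catalysed release of BODIPY-GDP from Rap1B seen as fluorescence loss; nearly all actives have a fitted effect of over 75% in size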"}, "[8]": {"target": "Rap guanine nucleotide exchange factor 4 (Homo sapiens) (UniProt Q8WZA2)", "sequence (Q8WZA2 whole entry, looked up)": "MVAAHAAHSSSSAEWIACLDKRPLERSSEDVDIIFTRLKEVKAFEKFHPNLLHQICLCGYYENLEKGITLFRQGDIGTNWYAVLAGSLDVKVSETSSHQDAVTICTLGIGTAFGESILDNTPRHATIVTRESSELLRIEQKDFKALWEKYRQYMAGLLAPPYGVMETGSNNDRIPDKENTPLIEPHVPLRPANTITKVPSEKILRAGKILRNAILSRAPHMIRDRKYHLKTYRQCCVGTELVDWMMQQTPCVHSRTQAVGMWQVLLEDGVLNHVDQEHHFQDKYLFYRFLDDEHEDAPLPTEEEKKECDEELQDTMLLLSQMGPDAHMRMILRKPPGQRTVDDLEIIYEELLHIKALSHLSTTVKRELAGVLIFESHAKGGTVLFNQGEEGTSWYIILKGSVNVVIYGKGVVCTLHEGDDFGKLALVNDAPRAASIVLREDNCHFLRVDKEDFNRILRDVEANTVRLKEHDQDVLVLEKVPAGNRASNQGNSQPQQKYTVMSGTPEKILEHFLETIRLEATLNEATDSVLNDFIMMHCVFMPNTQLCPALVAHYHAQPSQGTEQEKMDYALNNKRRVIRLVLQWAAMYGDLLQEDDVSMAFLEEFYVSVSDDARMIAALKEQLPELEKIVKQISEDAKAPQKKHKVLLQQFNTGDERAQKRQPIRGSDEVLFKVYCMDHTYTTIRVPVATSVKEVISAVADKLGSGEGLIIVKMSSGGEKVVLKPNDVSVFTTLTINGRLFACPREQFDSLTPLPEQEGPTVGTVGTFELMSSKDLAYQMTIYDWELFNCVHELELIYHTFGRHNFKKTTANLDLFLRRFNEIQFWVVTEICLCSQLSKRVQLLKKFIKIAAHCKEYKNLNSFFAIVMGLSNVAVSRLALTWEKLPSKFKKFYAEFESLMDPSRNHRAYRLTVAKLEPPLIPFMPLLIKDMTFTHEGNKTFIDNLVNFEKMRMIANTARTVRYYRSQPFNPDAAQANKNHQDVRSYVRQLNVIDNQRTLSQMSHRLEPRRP", "experiment": "Confirmatory qHTS for agonist of cAMP-regulated guanine nucleotide exchange factor 4 (EPAC2) (AID 1645884);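 note: nucleotide exchange releases bodipy-GDP from Rap1 and this lowers its fluorescence; % is set by controls: 0 for no effect and ±100 for the full control effect; nearly all actives have a fitted effect of over 65% in size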"}, "[9]": {"experiment": "NCATS anti-infectives library activity on HEK293 viability as a counter-qHTS vs the C. elegans viability qHTS (AID 1745854); note: % is set by controls: 0 for no effect and ±100 for the full control effect", "method_in_brief": "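Counter-screen for cytotoxicity: HEK293, 24 hr, 37C, compounds up to 41.7 uM final (a dilution series, 1:5). Readout CellTiter-Glo luminescence, 10 min RT. Digitonin control, 83.3 uM final.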"}, "[10]": {"details": "measured here: PEO1 parental Z-AUC"}}, "note": "Several values for one entry are separate records, joined by “and”; a condition that tells them apart may be missing. Identical values can stand only once. Inconclusive results are not listed. Activity calls are given as the source filed them. Unless noted, calls come from the whole dose curve; as a rule, active = well fitted curve in the direction sought with a large enough effect; inconclusive = small, poorly fitted or top-dose-only effect, or another doubt; inactive = no such curve, though single readings can be large; an effect the other way counts as inactive or inconclusive."}
{"smiles": "C[C@@H]1COCCN1c1cc(-c2ccnn2C)c2ccnc(-c3ccn[nH]3)c2n1", "values": [{"measurement": "Potency", "setting": "[1]", "value": "0.209 µM (active)"}, {"measurement": "Potency", "setting": "[2]", "value": "0.186 µM (active)"}, {"measurement": "Potency", "setting": "[3]", "value": "20.2 µM (active)"}, {"measurement": "Z-AUC", "setting": "[4]", "value": "-0.499 (inactive)"}, {"measurement": "Z-AUC", "setting": "[4]; [10]", "value": -1.38}, {"measurement": "Z-AUC", "setting": "[4]; measured here: PEO4 Z-AUC", "value": -1.35}]}
{"smiles": "COC(=O)N[C@H](C(=O)N1CCC[C@H]1c1ncc(-c2ccc(-c3ccc(-c4cnc([C@@H]5CCCN5C(=O)[C@@H](NC(=O)OC)C(C)C)[nH]4)cc3)cc2)[nH]1)C(C)C", "values": [{"measurement": "Potency", "setting": "[2]", "value": "20.9 µM (active)"}, {"measurement": "Potency", "setting": "[5]", "value": "16.1 µM (active)"}, {"measurement": "Potency", "setting": "[3]", "value": "18 µM (active) and 20 µM (active)"}]}
{"smiles": "O=C(O)CNC(=O)c1ncc(-c2cccc(Cl)c2)cc1O", "values": [{"measurement": "Potency", "setting": "[2]", "value": "inactive"}, {"measurement": "Potency", "setting": "[5]", "value": "inactive"}]}
{"smiles": "CCCCCc1ccc(/C=C/[C@H](O)[C@@H](CO)NC)cc1", "values": [{"measurement": "Potency", "setting": "[1]", "value": "23.1 µM (active)"}, {"measurement": "Potency", "setting": "[5]", "value": "inactive"}]}
{"smiles": "CCN1/C(=C/C(C)=O)Sc2ccc(O)cc21", "values": [{"measurement": "Potency", "setting": "[2]", "value": "14.6 µM (active)"}]}
{"smiles": "CNC(=O)CCc1cc(-c2ccc(-c3ccc(C(F)(F)F)cc3)cc2)n(-c2ccc(N3CCNCC3)cc2)n1", "values": [{"measurement": "Potency", "setting": "[2]", "value": "inactive"}, {"measurement": "Potency", "setting": "[3]", "value": "inactive"}]}
{"smiles": "COc1cc(-c2noc(C)c2-c2ccc3[nH]ccc3c2)cc(OC)c1OC", "values": [{"measurement": "Potency", "setting": "[6]", "value": "inactive"}, {"measurement": "Potency", "setting": "[7]", "value": "inactive"}, {"measurement": "Potency", "setting": "[8]", "value": "inactive"}]}
{"smiles": "CC(C)(C)S(=O)(=O)c1ccc2nccc(Nc3n[nH]c4ccc(F)cc34)c2c1", "values": [{"measurement": "Potency", "setting": "[1]", "value": "13.2 µM (active)"}, {"measurement": "Potency", "setting": "[5]", "value": "inactive"}, {"measurement": "Potency", "setting": "[3]", "value": "inactive"}, {"measurement": "Z-AUC", "setting": "[4]", "value": "-0.44 (inactive)"}, {"measurement": "Z-AUC", "setting": "[4]; [10]", "value": -0.407}, {"measurement": "Z-AUC", "setting": "[4]; measured here: PEO4 Z-AUC", "value": -0.499}]}
{"smiles": "CCN1C(=O)N2Cc3cc(OC)cc(OC)c3[C@@H](C)C=C2C12CCN(Cc1cc(C)cc(C)c1)CC2", "values": [{"measurement": "Potency", "setting": "[2]", "value": "18.6 µM (active)"}, {"measurement": "Potency", "setting": "[5]", "value": "inactive"}, {"measurement": "Potency", "setting": "[3]", "value": "inactive"}, {"measurement": "Z-AUC", "setting": "[4]", "value": "-1 (inactive)"}, {"measurement": "Z-AUC", "setting": "[4]; [10]", "value": -1.06}, {"measurement": "Z-AUC", "setting": "[4]; measured here: PEO4 Z-AUC", "value": -1.16}]}
{"smiles": "COc1ccc2c(c1)[C@@H]1C[C@]1(C(=O)N1[C@@H]3CC[C@H]1CN(C)C3)Cn1c-2c(C2CCCCC2)c2ccc(C(=O)NS(=O)(=O)N(C)C)cc21", "values": [{"measurement": "Potency", "setting": "[1]", "value": "20.6 µM (active)"}, {"measurement": "outcome", "setting": "[9]", "value": "inactive"}]}
{"smiles": "CCCCCCCOc1ccc(CCC(N)(CO)CO)cc1C(F)(F)F", "values": [{"measurement": "Potency", "setting": "[1]", "value": "11.8 µM (active)"}, {"measurement": "Potency", "setting": "[2]", "value": "10.5 µM (active)"}, {"measurement": "Potency", "setting": "[3]", "value": "inactive"}, {"measurement": "Z-AUC", "setting": "[4]", "value": "-0.8 (inactive)"}, {"measurement": "Z-AUC", "setting": "[4]; [10]", "value": -1.22}, {"measurement": "Z-AUC", "setting": "[4]; measured here: PEO4 Z-AUC", "value": -1.35}]}
{"smiles": "CC(=O)C(C(c1ccccc1)c1c[nH]c2ccccc12)[N+](=O)[O-]", "note": "(stereo not given)", "values": [{"measurement": "Potency", "setting": "[6]", "value": "inactive"}, {"measurement": "Potency", "setting": "[7]", "value": "inactive"}]}
{"smiles": "CC/C(=C(/c1ccc(/C=C/C(=O)O)cc1)c1ccc2[nH]ncc2c1)c1ccc(F)cc1Cl", "values": [{"measurement": "Potency", "setting": "[2]", "value": "23.5 µM (active)"}, {"measurement": "Potency", "setting": "[5]", "value": "inactive"}, {"measurement": "Potency", "setting": "[3]", "value": "4.04 µM (active)"}, {"measurement": "Z-AUC", "setting": "[4]", "value": "1.39 (inactive)"}, {"measurement": "Z-AUC", "setting": "[4]; [10]", "value": 0.628}, {"measurement": "Z-AUC", "setting": "[4]; measured here: PEO4 Z-AUC", "value": -0.0261}]}
{"smiles": "CN(C)c1ccc(/C=C/c2c(Cl)cnc3ccccc23)cc1", "values": [{"measurement": "Potency", "setting": "[6]", "value": "inactive"}, {"measurement": "Potency", "setting": "[7]", "value": "inactive"}]}
{"smiles": "C[n+]1ccc(-c2c3nc(c(-c4cc[n+](C)cc4)c4ccc([nH]4)c(-c4cc[n+](C)cc4)c4nc(c(-c5cc[n+](C)cc5)c5ccc2[nH]5)C=C4)C=C3)cc1", "values": [{"measurement": "Potency", "setting": "[2]", "value": "inactive"}]}
{"smiles": "C[C@@H]1CC2C3C[C@H](F)C4=CC(=O)C=C[C@]4(C)[C@@]3(F)[C@@H](O)C[C@]2(C)[C@@]1(OC(=O)c1ccco1)C(=O)SCF", "note": "(stereo not given in full)", "values": [{"measurement": "Potency", "setting": "[2]", "value": "inactive"}, {"measurement": "Potency", "setting": "[5]", "value": "inactive"}, {"measurement": "Z-AUC", "setting": "[4]", "value": "0.16 (inactive)"}, {"measurement": "Z-AUC", "setting": "[4]; [10]", "value": 0.658}, {"measurement": "Z-AUC", "setting": "[4]; measured here: PEO4 Z-AUC", "value": -0.282}]}
